Data: PubChem BioAssay AID588413 (Sanford-Burnham Center for Chemical Genomics, 2011)
The whole screen tested about 340,000 compounds, of which about 2,500 (0.74%) were called active.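 Rule for the calls: active = inhibition above about 55% (limit read from the data); inactive = the rest.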 Shown is part of a subset that was picked to be rich in actives.

Experiment: Gli-Sufu pathway antagonists, primary screen, luciferase luminescence, Sufu-KO-LIGHT cells, uHTS (AID 588413);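 note: 0% = DMSO-treated cells and 100% = wells with medium but no cells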
Settings: Sufu-KO-LIGHT fibroblasts, Gli luciferase reporter luminescence; at 5 µM; hits give high values

| SMILES | inhibition |
| --- | --- |
| CCN1CCC2(CCN(Cc3cn[nH]c3-c3ccc(OC)c(F)c3)C2)C1 (stereo unspecified) | 7.07% (inactive) |
| CCOC(=O)C(CO)NC(=O)C1(NC(C)=O)CCCC1 (stereo unspecified) | -2.14% (inactive) |
| COc1ccc(C(=O)OCC(=O)c2cc(C)n(CC3CCCO3)c2C)cc1[N+](=O)[O-] (stereo unspecified) | -7.49% (inactive) |
| CCOc1ccc(-n2c(O)c(/C=N/Nc3nc(C)cc(C)n3)c3ccccc3c2=O)cc1 | 61.7% (active) |
| CSc1nsc(SC)c1NC(=O)OC1CCCCC1 | 3.57% (inactive) |
| Cc1nnc(SCC(=O)Nc2cccc(N)c2)n1-c1ccccc1 | -28.9% (inactive) |
| Cc1oc2c(c1C(=O)N1CCOCC1)C(=O)c1ccccc1C2=O | 87% (active) |
| COCCn1c(CN(Cc2ccccc2)Cc2ccccc2)nc2c1c(=O)n(C)c(=O)n2C | 9.35% (inactive) |
| Cc1ccc2c(=O)cc(C(=O)NCCc3ccc(S(N)(=O)=O)cc3)oc2c1C | -18.4% (inactive) |
| Cc1cc(C)c(C=NNc2nc3c([nH]2)c(=O)n(C)c(=O)n3C)c(C)c1 | 1.9% (inactive) |
| Nc1nc(SCC(=O)Nc2ccc(Cl)c([N+](=O)[O-])c2)n[nH]1 | -5.39% (inactive) |
| COCCn1c(C)cc(C(=O)COC(=O)/C=C/c2cccc(OC)c2)c1C | 0.01% (inactive) |
| CC1=NNC(=O)C1CCC(=O)N/N=C(\C)c1ccc(Cl)cc1 (stereo unspecified) | 3.52% (inactive) |
| CCc1ccc(C2C(C#N)=C(N)N(N3CCOCC3)C3=C2C(=O)CC(C)(C)C3)s1 (stereo unspecified) | 96.7% (active) |
| CCOC(=O)c1cnc(-n2nc(C)cc2C)nc1NNc1cc(C)nc(-c2ccccc2)n1 | 80% (active) |
| N#Cc1c(-c2ccccc2)nc(SCc2cccc(C(F)(F)F)c2)[nH]c1=O | 2.78% (inactive) |
| C[C@@H]1NS(=O)(=O)c2cc(Cl)ccc2O[C@@H]1c1ccccc1 | -5.11% (inactive) |
| C=CCOC(=O)C1=C[C@H](c2ccc(Br)cc2)C[C@H](OCCCCO)O1 | -1% (inactive) |
| COc1ccc(S(=O)(=O)N2CCCC(C(=O)NCCCn3ccnc3)C2)cc1OC (stereo unspecified) | 15.1% (inactive) |
| Cc1ccc(OS(=O)(=O)c2ccc(-c3csc(C)n3)s2)c(C)c1 | -1.77% (inactive) |
| COc1ccc(CC(=O)NC(C)c2ccc(Cl)c(Cl)c2)cc1S(=O)(=O)N1CCOCC1 (stereo unspecified) | -4.33% (inactive) |
| CC(C)=NN1C(=O)c2ccccc2NC1(C)C | 0.06% (inactive) |
| COc1ccc(Cn2c(=O)cc(C)[nH]c2=S)cc1 | 8.5% (inactive) |

| SMILES | inhibition |
| --- | --- |
| O=C(c1cccs1)N(Cc1cc2ccccc2[nH]c1=O)CC1CCCO1 (stereo unspecified) | 20.4% (inactive) |
| Cc1cccc(S(=O)(=O)N2CN(CC3CCCO3)c3nc4ccccc4nc32)c1 (stereo unspecified) | 31.4% (inactive) |
| Cc1cccc(NC(=O)C2CCCN2S(=O)(=O)c2ccc(F)cc2)c1C (stereo unspecified) | 10.9% (inactive) |
| CC(=O)NCC(=O)N(C)C(C(=O)Nc1ccc2c(c1)OCCO2)c1ccccc1 (stereo unspecified) | -14.5% (inactive) |
| CC(=NCc1ccco1)c1c(C(F)(F)F)[nH]n(-c2nc3ccccc3s2)c1=O | -17.2% (inactive) |
| O=C(Nc1nc2ccc([N+](=O)[O-])cc2s1)c1ccc(S(=O)(=O)N2CCCc3ccccc32)cc1 | 77.6% (active) |
| CC1(C)CC(=O)C=C(N2CCOCC2)C1 | -5.06% (inactive) |
| CC/C(O)=C1\C(=O)CC(C)(C)CC1=NCCc1nc2ccccc2[nH]1 | 25.2% (inactive) |
| CC(=O)NCc1ccc(S(=O)(=O)NC2CCN(Cc3ccccc3)CC2)cc1 | -8.88% (inactive) |
| Cc1cc(C)nc(N/N=C/c2c(CO)cnc(C)c2O)n1 | 0.23% (inactive) |
| N#Cc1c(-c2cccs2)nc(SCC(=O)c2ccc(Br)cc2)[nH]c1=O | 4.3% (inactive) |
| CCN(CC)CCCC(C)n1c2nc(=O)[nH]c(=O)c-2nc2cc(Cl)ccc21 (stereo unspecified) | 83.6% (active) |
| Cn1c(CCN2CCCC2)nc2cc(NS(=O)(=O)c3ccccc3)ccc21 | 12.8% (inactive) |
| CC(C)Oc1ccc(CN2CCC(n3nccc3NC(=O)c3cccnc3)CC2)cc1 | 61.3% (active) |
| Cc1ccc(COc2ccc(C(=O)NN)cc2)cc1 | -19.9% (inactive) |
| O=C(OC12CC3CC(CC(C3)C1)C2)c1ccc(NCc2cc(O)ccc2O)cc1 | 70.4% (active) |
| Cc1ccc2nc(SCC(=O)NC3CCCC3)[nH]c2c1 | 19.8% (inactive) |
| O=C(N=C1SC2CS(=O)(=O)CC2N1c1cc(Cl)ccc1Cl)C1CC1 (stereo unspecified) | 6.54% (inactive) |
| O=C(COc1ccc(Cl)cc1Cl)NCCCNC(=O)c1cnccn1 | -2.79% (inactive) |
| CC(=O)c1c(O)cc2n(c1=O)-c1ccc(Cl)cc1C2(C)C | -0.02% (inactive) |
| CN(C)CCCN(C(=O)c1ccc(S(=O)(=O)N2CCCCCC2)cc1)c1nc2ccc(Br)cc2s1 | 42.7% (inactive) |
| COC(=O)Cc1nc2c(N)nc(N)nc2[nH]c1=O | 5.09% (inactive) |
| CCOC(=O)CNC(=O)CSc1nnc(-c2cccc(OC)c2)n1CC | 7.3% (inactive) |
